High-throughput results (PubChem BioAssay)
CYP2C19 inh = blockers of cytochrome P450 2C19 activity – biochemical, luminescence, ADME assay, primary screen; P33261; CYP2C19 Supersomes, luciferin-H EGE luminescence, 30 min; inhibition, % at 5 µM; 96,000 tested, 21% active; AID 778, 2007;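 active means CYP2C19 inhibition above a set limit at 5 µM in the primary screen, cut at about 50% in these data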;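 further: plate controls were negative control wells for no effect and 2.5 mM tranylcypromine positive control for full effect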
CYP2C9 inh = blockers of cytochrome P450 2C9 activity – biochemical, luminescence, ADME assay, primary screen. P11712. CYP2C9 Supersomes, luciferin-H conversion. inhibition, % at 5 µM. 96,000 tested, 20% active;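 active means blocking of liver enzyme CYP2C9 beyond about 50% at 5 µM, limit read from the data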
Target sequence (P11712 whole entry, looked up): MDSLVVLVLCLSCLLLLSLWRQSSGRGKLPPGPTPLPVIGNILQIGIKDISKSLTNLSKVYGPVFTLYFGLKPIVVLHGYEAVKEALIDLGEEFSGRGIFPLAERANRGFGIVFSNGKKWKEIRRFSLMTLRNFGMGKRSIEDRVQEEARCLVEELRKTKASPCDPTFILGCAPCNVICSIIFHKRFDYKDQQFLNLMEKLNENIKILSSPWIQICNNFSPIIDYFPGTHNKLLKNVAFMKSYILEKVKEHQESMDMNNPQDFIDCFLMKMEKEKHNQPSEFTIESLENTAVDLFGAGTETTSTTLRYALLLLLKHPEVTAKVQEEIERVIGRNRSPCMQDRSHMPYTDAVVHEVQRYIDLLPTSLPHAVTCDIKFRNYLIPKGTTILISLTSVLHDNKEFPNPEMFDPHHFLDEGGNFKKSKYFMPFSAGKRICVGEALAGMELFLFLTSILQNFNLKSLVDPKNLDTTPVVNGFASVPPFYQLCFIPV
Measles CPE = compounds protecting cells from measles virus cytopathic effect, primary screen, measles RdRp inhibitor project, single point, MLSMR library, absorbance; Measles virus-infected cells, CPE protection; protection (pct of control), % at 4 µM; AID 841, 2007; 140,000 tested, 1.5% active; in the data active means protection mostly above about 24%, no sharp cut-off; inactive means mostly below about 26%
CYP2C9 activ = human CYP2C9 activators, primary screen, biochemical, luminescence; Cytochrome P450 2C9 (Homo sapiens), P11712; activation factor at 5 µM; 96,000 tested, 1.4% active; recombinant CYP2C9, luciferin-H conversion; hits give high values; factor 1 = untreated enzyme, 0 = blocked;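 active means activation factor of 2 or more for CYP2C9 at a 5 µM dose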;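 further: 0 = sulfaphenazole-blocked wells and 1 = vehicle-only wells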
CYP2C19 act = human CYP2C19 activators, primary screen, biochemical, luminescence. activation factor at 5 µM. Cytochrome P450 2C19 (Homo sapiens), P33261. recombinant CYP2C19, luciferin-H EGE luminescence; hits give high values; 0 = fully inhibited enzyme, 1 = untreated enzyme. 96,000 tested, under 10 active;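 active means activation factor of at least 2 at 5 µM in the primary screen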;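 further: 0 = wells with 2.5 mM tranylcypromine and 1 = vehicle-only wells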
Active calls of the source: *; x = no result shown. Hits are enriched below; roughly 22% of the tested compounds scored in any of these assays.

SMILES | CYP2C19 inh | CYP2C9 inh | Measles CPE | CYP2C9 activ | CYP2C19 act
O=C1CC(c2ccccc2)CC(O)=C1C=NCc1ccccc1 (configuration not stated) | 22 | 18 | 3 | 0.8 | 0.8
CCOC(=O)C(NC(=O)NCc1ccc(F)cc1)(OCC)C(F)(F)F (configuration not stated) | x | x | 8 | x | x
Cc1c(Cl)cccc1N(CC(=O)N1CCCCCC1)S(C)(=O)=O | 38 | -8 | 33 | 1.1 | 0.6
O=S(=O)(Cc1ccccc1)N1CCN(C2Cc3ccccc3C2)CC1 | 4 | -21 | 13 | 1.2 | 1
COc1ccnc(NCc2cccc(C(F)(F)F)c2)c1C#N | 54* | 14 | 8 | 0.9 | 0.5
COc1ccc(C2=NCN(c3ccc(C)cc3)C(=S)N2)cc1 | -15 | -8 | 12 | 1.1 | 1.1
COC(=O)[C@@H](NC(=O)NC1CCCc2ccccc21)C(C)C (some centres not stated) | 6 | 3 | 13 | 1 | 0.9
O=C(c1nn2c(C(F)(F)F)cc(-c3ccco3)nc2c1Br)N1CCCc2ccccc21 | 79* | 76* | 10 | 0.2 | 0.2
CC(C)(C)NC(=O)COC(=O)c1ccccc1OCC(=O)Nc1ccc(Br)cc1 | x | x | 11 | x | x
Cc1ccc(S(=O)(=O)N(C)CC(=O)N2CCN(c3ccccn3)CC2)cc1 | 11 | -48 | 28 | 1.5 | 0.9
CCN1C(=O)c2cccc3c(S(=O)(=O)Nc4nc(C)cs4)ccc1c23 | 23 | 93* | 3 | 0.1 | 0.8
O=c1c2ccccc2nc(SCc2nnc(-c3ccccc3Br)o2)n1-c1ccccc1 | x | x | 30 | x | x
CCOC(=O)c1cc(-c2ccccc2)sc1NC(=O)C(C)OC(=O)c1cccnc1Cl (configuration not stated) | x | x | 3 | x | x
O=C(CN(Cc1ccc(Cl)c(Cl)c1)S(=O)(=O)c1ccccc1)N/N=C\c1ccc2c(c1)OCO2 | 19 | 65* | 7 | 0.4 | 0.8
O=C(CSc1nnnn1-c1ccc(F)cc1)NC1CCCCC1 | 30 | -4 | 34 | 1 | 0.7
Cn1nnnc1SCC(=O)N1CCc2ccccc2C1 | 70* | -15 | 21 | 1.2 | 0.3
O=C(c1cccc(C(=O)N2CCN(c3ccccc3F)CC2)n1)N1CCN(c2ccccc2F)CC1 | 90* | 86* | 6 | 0.1 | 0.1
O=C(c1ccc(F)cc1)N1CCN(c2ccc([N+](=O)[O-])c(N3CCCCC3)c2)CC1 | 19 | 62* | 22 | 0.4 | 0.8
CCN1C(=O)c2cccc3c(S(=O)(=O)Nc4ccccc4)ccc1c23 | 60* | 100* | 1 | 0 | 0.4
O=C(N1CCOCC1)N1CCCN(C(=O)N2CCOCC2)CC1 | 0 | -19 | 7 | 1.2 | 1
Nc1ncc(Br)cc1S(=O)(=O)NCCC(=O)Nc1cccc(Cl)c1 | 66* | 41 | 18 | 0.6 | 0.3
CC(C)N(Cc1nc(-c2ccccc2)no1)C(=O)Cc1ccccc1 | 89* | 71* | 5 | 0.3 | 0.1
O=C(/C=C/c1ccccc1)Nn1c(-c2cccc([N+](=O)[O-])c2)nc2ccccc2c1=O | x | x | 11 | x | x
CC(=O)N1CCc2cc(S(=O)(=O)CCC(=O)Nc3ccc4c(c3)OCCO4)ccc21 | 12 | 4 | 4 | 1 | 0.9
CCOc1ccc(/C(O)=C/C(=O)C(=O)Nc2ccc(S(=O)(=O)NC(C)=O)cc2)cc1 | x | x | 9 | x | x
SMILES | CYP2C19 inh | CYP2C9 inh | Measles CPE | CYP2C9 activ | CYP2C19 act
O=S(=O)(Nc1ccc2nc(-c3ccc(Br)o3)[nH]c2c1)c1ccccc1 | 91* | 94* | 23 | 0.1 | 0.1
COc1cc(/C=N/NC(=O)c2cccnc2)ccc1OS(=O)(=O)c1ccc(F)cc1 | 67* | 83* | 7 | 0.2 | 0.3
CCOc1ccc(C(=O)C[n+]2ccccc2C)cc1 | x | x | 2 | x | x
Cc1nc2c(cnn2-c2ccccc2Cl)c(=O)n1-c1ccc(C(C)C)cc1 | 18 | -22 | 10 | 1.2 | 0.8
CCN(CC(=O)Nc1ccc2c(c1)CCC2)Cc1nc2ccccc2c(=O)[nH]1 | 92* | 89* | 19 | 0.1 | 0.1
Cc1cccc2cc(COC(=O)c3cccnc3)c(=O)[nH]c12 | 52* | 39 | 9 | 0.6 | 0.5
CCOc1ccc(C2c3c(oc4cc(C)c(C)cc4c3=O)C(=O)N2CCCN(C)C)cc1OC (configuration not stated) | 11 | 56* | 9 | 0.4 | 0.9
